Source: PubChem BioAssay (several laboratories)
Compounds with a hit are over-represented: about 2.4% of the library has one in this group of screens.
ADAM17 inh: ADAM17 inhibitors, primary screen, biochemical, QFRET | recombinant ADAM17, EDANS/DABCYL FRET peptide cleavage | 370,000 compounds, 0.83% hits | inhibition, % at 6.95 µM | Disintegrin and metalloproteinase domain-containing protein 17 (Homo sapiens), P78536;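 active = inhibition above the mean of compounds lying between control limits plus 3 SD, set per campaign, cut at about 8.5% in these data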;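 also: 0% = DMSO-only wells as the low control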
A3A deaminase: APOBEC3A ssDNA deaminase inhibitors, primary screen, selectivity assay for APOBEC3G inhibitor project, biochemical, FAM/TAMRA oligo cleavage fluorescence; 330,000 compounds, 0.41% hits; DNA dC->dU-editing enzyme APOBEC-3A (Homo sapiens), P31941; recombinant A3A, FAM/TAMRA ssDNA deamination fluorescence; AID 493011, 2011; inhibition, % at 20 µM;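 active = at least 40% inhibition at 20 µM here, with at most 30% in a related deaminase screen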;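 also: plate controls were A3A with DMSO for no effect and wells lacking A3A enzyme for full effect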
ADAM10 inh: human ADAM10 inhibitors, primary screen, biochemical, QFRET, HTS; Disintegrin and metalloproteinase domain-containing protein 10 (Homo sapiens), O14672; recombinant ADAM10, EDANS/DABCYL FRET peptide cleavage, 3 h; inhibition, % at 7 µM; 370,000 compounds, 0.62% hits;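 active = inhibition above a per-campaign cutoff equal to the mean of compounds falling between control-based bounds plus 3 SD, cut at about 20% in these data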;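 also: 0% = DMSO wells while the 100% control is not disclosed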
CendR NRP1 mod: modulators of CendR peptide binding to NRP-1, primary screen, biochemical, fluorescence polarization, uHTS | 360,000 compounds, 0.85% hits | AID 602438, 2012 | inhibition, % at 25 µM | FAM-RPARPAR peptide binding to NRP-1 | Neuropilin-1 (Homo sapiens), O14786;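 active = inhibition or corrected inhibition above about 18%, plus a signal ratio from 0.5 to 1.5, limit read from the data, passing the limit was not always enough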
APOBEC3G inh: APOBEC3G DNA deaminase inhibitors, primary screen, biochemical, fluorescence, single-stranded DNA substrate, uHTS | recombinant A3G, ssDNA deamination FAM/TAMRA fluorescence | inhibition, % at 20 µM | 330,000 compounds, 0.28% hits | AID 493012, 2011;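 active = inhibition of at least 40% at 20 µM, with no more than 30% in the related APOBEC3A deaminase screen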;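 also: plate controls were DMSO wells with A3G for no effect and wells lacking A3G enzyme for full effect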
ADAM10 confirm: human ADAM10 inhibitors, confirmation, biochemical, QFRET, triplicate; shares compounds with ADAM10 inh; ADAM10 QFRET peptide cleavage, EDANS fluorescence; inhibition, % at 6.95 µM; 2,100 compounds, 1% hits;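 active = inhibition above about 20% chosen separately for each screening run, limit read from the data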;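 also: 0% = DMSO wells and 100% = marimastat wells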
ADAM17 counter: ADAM17 inhibitors, counter-screen for ADAM10 exosite inhibitor project, biochemical, QFRET, high throughput; shares compounds with ADAM10 inh; ADAM17 QFRET peptide cleavage, EDANS fluorescence; inhibition, % at 6.95 µM; 2,100 compounds, 0.5% hits; AID 743214, 2013;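 active = mean triplicate inhibition above the solvent-only control wells' mean plus 3 SD, cut at about 12% in these data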;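 also: 0% = DMSO wells and 100% = marimastat wells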
* hit, by the source's call; i = inactive; · = no result shown.

SMILES	ADAM17 inh	A3A deaminase	ADAM10 inh	CendR NRP1 mod	APOBEC3G inh	ADAM10 confirm	ADAM17 counter
CCc1nc2ccc(C(=O)Nc3cc(-c4ccccc4)ccc3OC)cn2c1N(C)Cc1ccc(OC)cc1	-1	·	-7	2	·	·	·
COc1ccc(-c2n[nH]c(C(F)(F)F)c2-c2cc3ccccc3o2)c(O)c1	4	-1	22*	-1	-7	21*	10
O=C(Nc1ccc(Br)cc1)OC1CC2CC1[C@H]1CCCCN1C2 (some centres undefined)	-4	·	1	·	·	·	·
Cc1noc(C)c1COc1cccc(C(=O)OCCOc2ccc(F)cc2)c1	5	-3	26*	1	-8	4	1
COc1cccc(CN(C)C(=O)[C@H]2O[C@@H](n3cnc4c(=O)[nH]c(N)nc43)[C@H](O)[C@@H]2O)c1	-2	·	-5	·	·	·	·
CC(C)CC(COCc1cccc(C(F)(F)F)c1)N1CCN(C(=O)c2cccc(C(F)(F)F)c2)CCC1=O (centres undefined)	7	1	21*	8	-3	3	0
COc1ccccc1CCC[C@@H](CCS(=O)(=O)C(C)C)CC1CCCCC1	-1	·	-5	·	·	·	·
COC(=O)c1ccc(S(=O)(=O)N2CCC(NC(=O)Cc3cccc(C)c3)CC2)cc1	-3	·	4	·	·	·	·
C[C@H]1CN([C@@H](C)CO)C(=O)Cc2cc(NC(=O)CCC(F)(F)F)ccc2O[C@H]1CN(C)Cc1ccc(-c2ccccc2)cc1	8	-1	29*	-4	-7	7	2
C[C@@H]1CN([C@@H](C)CO)S(=O)(=O)c2ccc(Br)cc2O[C@H]1CN(C)C(=O)Nc1ccc(C(F)(F)F)cc1	8	·	21*	-1	·	4	1
Nc1[nH]c(C(=O)c2ccccc2)c(-c2ccc(F)cc2)c1C(=O)c1c[nH]c2ccccc12	5	·	-11	·	·	·	·
Cc1ccc(S(=O)(=O)N(C)[C@H]2C[C@H]3c4[nH]c5c(-c6ccccc6)cccc5c4CCN3C(=O)[C@H]2[C@H](C)O)cc1	-272	·	i	·	·	·	·
CCCNC(=O)C(Cc1ccccc1)NC(=O)c1ccc(-c2ccccc2)cc1 (centres undefined)	1	5	0	12	10	·	·
O=S1(=O)c2ccc(Br)cc2OC[C@H](Cc2ccccc2)N1Cc1cn(Cc2ccc(Cl)cc2)nn1	-4	·	-6	·	·	·	·
Cc1ccc(/C(N)=N/OC(=O)CN(C)S(=O)(=O)c2ccc(C)cc2)cc1	0	4	9	-4	5	·	·
C=C1CCN(C(CC(C)C)C(=O)OC)S(=O)(=O)c2ccccc21 (centres undefined)	-1	-1	-3	7	-8	·	·
Cc1cc(C)n(CC(O)Cn2c3ccc(Br)cc3c3cc(Br)ccc32)c(=O)n1 (centres undefined)	8	-5	20*	12	-11	6	2
CCOc1cccc(NC(=O)C2CC(=O)N(C)C(=Nc3cccc(F)c3)S2)c1 (centres undefined)	6	0	21*	-4	-7	4	1
COc1cccc2c1[C@H](/C=C/c1ccccc1)[C@@H]([C@H](O)COC(C)=O)OC2	4	·	4	·	·	·	·
COC(=O)C1(C(=O)OC)NOC2C(=O)N(N(C)c3ncc(C(F)(F)F)cc3Cl)C(=O)C21 (centres undefined)	4	-3	5	1	-3	·	·
COc1ccccc1-c1ccc2c(c1)C(C)(Cc1cc(Cl)ccc1C(F)(F)F)C(=O)N2 (centres undefined)	7	·	21*	-6	·	4	1
COc1ccc(N2CCN(C(=O)CN(c3ccc(OC)cc3)S(=O)(=O)c3ccccc3)CC2)cc1	1	23	21*	3	-5	3	-1
CCCOC(=O)c1ccc(Oc2c(-c3ccc(O)cc3O)n[nH]c2C)cc1	6	0	22*	-2	-2	3	2
COC(=O)[C@]12C[C@H](CC(=O)N3CCOCC3)C(=O)N(Cc3cccc4ccccc34)C1=C[C@H](C1CCCC1)O[C@@H]2C	2	·	10	·	·	·	·
CN(C)c1ccc(C(CNS(=O)(=O)c2ccc(F)cc2)c2c[nH]c3ccccc23)cc1 (centres undefined)	7	-8	22*	-14	-6	13	3
SMILES	ADAM17 inh	A3A deaminase	ADAM10 inh	CendR NRP1 mod	APOBEC3G inh	ADAM10 confirm	ADAM17 counter
C=C(C)COc1ccc(-c2[nH]ncc2Oc2cccc(OC)c2)c(O)c1	8	-4	27*	4	-5	15	5
COc1ccc(C2=NOC(C(=O)Nc3ccc4c(c3)OCO4)C2)cc1 (centres undefined)	4	-2	22*	-1	-5	3	1
COC(=O)[C@]12C[C@H](CC(=O)NCc3cccs3)C(=O)N(CCC3=CCCCC3)C1=C[C@H](C1CCCC1)O[C@@H]2C	2	·	8	·	·	·	·
O=C(NCc1cccs1)C1CCN(S(=O)(=O)c2cccs2)CC1	-2	4	10	-4	2	·	·
Clc1ccc(-n2c(SCc3cccc4ccccc34)nnc2-c2ccco2)cc1	8	·	17	·	·	·	·
CCOc1cc(/C=N/NC(=O)COc2ccc(C)cc2)ccc1OC(=O)c1cccs1	4	2	21*	8	-2	10	2
O=C(NCc1ccc(F)cc1)c1cnc(-c2ccccn2)nc1C(F)(F)F	-5	1	66*	29*	1	2	0
O=C(O)c1ncc(Cl)c(Cl)c1Cl	-2	-4	-2	-18	-4	·	·
O=C(NCc1ccccc1)[C@H]1CCCN1C(=O)[C@H]1CCCN1C(=O)c1ccc(F)cc1F	0	·	-2	·	·	·	·
O=C(NN1C(=O)C2C(c3ccccc3)C=CC(c3ccccc3)C2C1=O)c1cccc(Br)c1 (centres undefined)	8	0	21*	-3	-2	10	5
CCCn1c(COc2ccccc2)nc2ccccc21	-2	-5	-2	3	0	·	·
O=C(/C=C(\Nc1ccc(Cl)c(Cl)c1)c1ccccc1)c1ccccc1	-6	·	-6	·	·	·	·
O=C(CNC(=O)c1nc[nH]c1C(=O)N1CCc2ccccc2C1)OCc1ccccc1	3	-3	22*	11	-12	0	0
